In PubChem BioAssay AID1903 (Southern Research Specialized Biocontainment Screening …, 2009):
Among all 310,000 compounds or so, about 1,200 (0.39%) were called active. How the calls were made is not given here. Only a sample is shown. Entries with a potency or affinity are not part of this list.

target: Large T antigen (Simian virus 40) (UniProt P03070); assay: TAg ATPase/helicase activity blockers – biochemical (AID 1903); conditions: SV40 large T antigen ATPase/helicase inhibition assay; at 20 µM; stronger effect = higher value
Sequence (P03070 whole entry, looked up): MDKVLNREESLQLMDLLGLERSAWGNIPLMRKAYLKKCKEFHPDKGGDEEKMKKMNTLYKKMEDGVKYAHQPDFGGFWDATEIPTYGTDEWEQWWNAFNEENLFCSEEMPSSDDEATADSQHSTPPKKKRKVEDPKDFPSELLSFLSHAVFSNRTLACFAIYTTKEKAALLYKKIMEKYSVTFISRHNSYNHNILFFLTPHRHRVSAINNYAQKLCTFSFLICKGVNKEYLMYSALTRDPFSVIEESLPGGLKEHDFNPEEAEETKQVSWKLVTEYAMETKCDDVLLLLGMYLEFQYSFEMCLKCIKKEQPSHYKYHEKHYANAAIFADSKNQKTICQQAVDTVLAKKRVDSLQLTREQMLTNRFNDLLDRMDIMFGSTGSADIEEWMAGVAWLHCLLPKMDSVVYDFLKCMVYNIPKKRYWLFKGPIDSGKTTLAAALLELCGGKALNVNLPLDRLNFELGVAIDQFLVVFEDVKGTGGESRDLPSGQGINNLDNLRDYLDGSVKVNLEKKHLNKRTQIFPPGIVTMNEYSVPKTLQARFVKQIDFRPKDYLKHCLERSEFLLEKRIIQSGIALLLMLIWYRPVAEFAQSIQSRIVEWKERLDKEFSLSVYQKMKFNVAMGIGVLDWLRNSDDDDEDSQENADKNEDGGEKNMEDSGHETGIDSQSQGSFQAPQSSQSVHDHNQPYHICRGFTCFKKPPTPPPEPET

inhibition, inactive:
COc1ccc(OC)c(CNc2ccc([N+](=O)[O-])cc2C)c1 -3.94%, COc1ccc(Br)cc1S(=O)(=O)n1c([N+](=O)[O-])cnc1C -1.15%, C=CCn1cccc(C(=O)Nc2ccc(C)c(C)c2)c1=O 10.4%, Cc1ccc(CNC(=O)COC(=O)Cc2ccc(-c3ccccc3)cc2)cc1 1.94%, CCc1nnc(NC(=O)CCN2C(=O)C3CCCCC3C2=O)s1 (centres undefined) 8.24%, CCOC(=O)C(C)Sc1nc2c(c(=O)[nH]c(=O)n2C)n1C/C=C(/C)Cl (centres undefined) 0.445%, CN(C)/C=C/c1oc2ccc(O)cc2c1[N+](=O)[O-] 32%, CC(=O)Oc1ccc2oc(/C=C/N(C)C)c([N+](=O)[O-])c2c1 13%, OC(COc1ccc(CNCCc2ccccc2F)cc1)CN1CCCCC1 (centres undefined) 5.86%, COCCNC(=S)N/N=C(\C)c1ccc(OC)cc1 13.8%, COCCNC(=S)N/N=C(\C)c1ccc(OC(F)F)cc1 21.1%, COC(=O)c1ccccc1NC(=O)CSc1n[nH]c(C)n1 0.8%, Cc1ccc(Cl)cc1NC(=O)C(NS(=O)(=O)c1cccs1)c1ccccc1 (centres undefined) 3.94%, CC(C)C(NS(=O)(=O)c1ccc2c(c1)OCCCO2)C(=O)O (centres undefined) -3.36%, Nc1ccc2nc(-c3ccc(Cl)cc3)[nH]c2c1 28%, Nc1ccc2nc(-c3ccc(-c4nc5ccc(N)cc5[nH]4)cc3)[nH]c2c1 12.1%, Cc1ccc(-n2nc(C(=O)O)nc2-c2ccccc2)cc1 38%, Cc1cc(=O)nc2c3ccccc3n(CC(=O)NCCC3=CCCCC3)n12 2.66%, COc1ccc(S(=O)(=O)N2CCOC2CNC(=O)C(=O)NCCc2ccccc2)cc1C (centres undefined) 6.95%, Cc1ccc(O)c(N=Cc2cc(Cc3ccccc3)cc([N+](=O)[O-])c2O)c1 15.2%, CN1CCN(CC(=O)N/N=C\c2c[nH]c3ccccc23)CC1 5.96%, O=[N+]([O-])c1ccc(N2CCOCC2)cc1NCc1ccccc1 5.38%, COc1cccc(/C=N/N2CCOCC2)c1O 3.29%, COc1cccc(C=Nc2ccc3c(c2)OCCO3)c1O 21.9%, O=C(O)c1ccc(N=Cc2c(O)ccc3ccccc23)cc1 6.09%, C=Cc1ccc(N=Cc2c(O)ccc3ccccc23)cc1 -18.3%, CN1CCN(/N=C/c2c3ccccc3c(Cl)c3ccccc23)CC1 1.67%, Cc1c(C(=O)N2CCOCC2)c(S(=O)(=O)Nc2ccc(OC(F)(F)F)cc2)c(C)n1C 4.66%, CC(=O)c1c(C)[nH]c(C(=O)OC2CCCCC2=O)c1C (centres undefined) 6.27%, Cc1ccsc1C=Nc1c(C)n(C)n(-c2ccccc2)c1=O 4.72%, COCCNC(=O)C(c1ccco1)N(C(=O)Cn1nnc2ccccc21)c1ccccc1C (centres undefined) 2.93%, Cc1ccc(CN2CC(C(=O)N(C)CC(=O)Nc3cccc(F)c3)CC2=O)cc1 (centres undefined) 25.6%, CC(CC(=O)N(C)c1c(N)n(Cc2ccccc2)c(=O)[nH]c1=O)c1ccccc1 (centres undefined) 12.7%, COc1ccccc1CNc1nc(S(=O)(=O)c2ccccc2)c(Cl)s1 21.1%, O=C(NC1CCCCC1)C(c1ccco1)N(CCc1ccccc1)C(=O)C(F)(F)F (centres undefined) 9.43%, COC(=O)c1cccc(NC(=O)c2cnn(C)c2)c1 3.5%, Oc1cc(Br)ccc1C=Nc1ccc(N2CCCCC2)cc1 10.6%, CN(C)c1nc(N/N=C/c2c[nH]c3ccccc23)nc(N2CCOCC2)n1 27.1%, Oc1c(Br)cc(Cl)cc1C=Nc1ccc(N2CCOCC2)cc1 17.2%, C(=N\Nc1nc(Nc2ccccc2)nc(N2CCOCC2)n1)/c1c[nH]c2ccccc12 5.43%, Oc1c(Cl)cc(Cl)cc1C=Nc1ccc(N2CCOCC2)cc1 15.7%, Cc1cc(Br)cc(C=Nc2ccc(N3CCOCC3)cc2)c1O 19.2%, O=C1[C@H]2[C@@H](c3ccc(Cl)cc3)N3C(=O)N(c4cccc(Cl)c4)C(=O)[C@@]3(Cc3ccccc3)[C@H]2C(=O)N1C1CCCCC1 6.67%, Cc1ccc(S(=O)(=O)N2CCN(S(=O)(=O)c3ccc4c(c3)OCCO4)CC2)cc1 2.43%, O=C(C1CCN(C2CC(=O)N(c3ccc(F)cc3)C2=O)CC1)N1CCOCC1 (centres undefined) 6.36%, COc1ccccc1N1CCN(C(CNS(C)(=O)=O)c2cccnc2)CC1 (centres undefined) 10%, CCOC(=O)c1[nH]c(C)c(C(=O)N2CCN(c3ccc(F)cc3)CC2)c1C 27.5%, C/C(CC(=O)Nc1ccc2c(c1)OCCO2)=N\NC(=O)COc1cccc(C)c1 6.15%, O=C(COC(=O)[C@@H]1CCCN1S(=O)(=O)c1ccc(Cl)cc1)NC1CCS(=O)(=O)C1 (some centres undefined) 1.86%, CCOc1ccc(/C=N/NS(=O)(=O)c2ccc(C)cc2)cc1OC 12.6%, COC(=O)C1=C(C)Nc2[nH]c(=S)[nH]c(=O)c2C1c1ccc(O)cc1 (centres undefined) 26.6%, Cc1ccc(C2C3=C(CCCC3=O)Nc3[nH]c(=S)[nH]c(=O)c32)cc1 (centres undefined) 23.7%, COC1Cc2ccccc2N(C(N)=O)c2ccccc21 (centres undefined) 11.8%, NS(=O)(=O)c1ccc(CCNC(=O)CSc2nc3ccccc3c3nc(CCN4CCCCC4)nn23)cc1 1.71%, COc1ccc(C2=CC3=C(Br)C(=O)C(C)(OC(=O)c4cccs4)C(=O)C3=CO2)cc1 (centres undefined) 52.5%, COc1ccc(C2=CC3=C(Br)C(=O)C(C)(OC(=O)c4ccco4)C(=O)C3=CO2)cc1 (centres undefined) 50.8%, COc1ccc2oc(C)c(C(=O)NN)c2c1 28.3%, O=C(NC1CCS(=O)(=O)C1)Oc1ccccc1 (centres undefined) 6.71%, O=C(NC1CCS(=O)(=O)C1)Oc1ccc(Cl)cc1 (centres undefined) 9.05%, O=[N+]([O-])c1ccccc1-c1cc(-c2cc(Cl)ccc2O)n[nH]1 19%, O=[N+]([O-])c1ccccc1-c1cc(-c2ccccc2O)n[nH]1 5.15%, O=C(OCC(=O)N1CCN(c2ccccc2)CC1)c1cccs1 3.9%, O=C(CSc1ccc(-c2nc3ccccc3[nH]2)cn1)Nc1ccc2c(c1)OCCO2 3.79%, CCN(c1ccc(NC(=O)COC(=O)c2ccc(C)s2)cc1)C(C)C 29.8%, CCOC(=O)c1c(N)sc(N)c1C(=O)OCC 36.6%, CCOC(=O)c1c(C)[nH]sc1=S 15%, O=C(NC(=S)Nc1ccccc1[N+](=O)[O-])c1cncc(Br)c1 7.4%, CCOc1ccc(Br)cc1S(=O)(=O)Nc1ccc(C(=O)Nc2ccccc2OC)cc1 11.7%, O=[N+]([O-])c1ccc2c(c1Nc1ccccc1Cl)=NC1(CCCCC1)N=2 14.5%, CCN(CC)C(=O)C(=O)c1cccn1-c1ccc(C#N)cc1 12.2%, O=C(Nc1ccccc1)c1ccc(NCC2CCCO2)c([N+](=O)[O-])c1 (centres undefined) 16.3%, COc1ccc(NC(=O)NC(C)(C(F)(F)F)C(F)(F)F)cc1 1.34%, CC(NC(=O)Nc1ccccc1O)(C(F)(F)F)C(F)(F)F 10.1%, O=C(Nc1ccccc1N1CCN(C(=O)c2ccc(Cl)cc2)CC1)c1cccnc1 -3.62%, Cc1noc(C)c1CS(=O)(=O)c1ccc([N+](=O)[O-])cc1 4.7%, CC/C(=N\Nc1nncc2ccccc12)c1ccc(F)cc1 0.15%, O=C(c1ccncc1)c1ccc(N2CCN(C3CC(=O)N(Cc4cccs4)C3=O)CC2)cc1 (centres undefined) 4.51%, O=C1CC(N2CCN(c3ccc(F)cc3)CC2)C(=O)N1Cc1cccs1 (centres undefined) 7.54%, COc1cc2c(cc1NC(=O)CSc1ccc(Cl)cc1)oc1ccccc12 20.1%, Cc1ccc(C(=O)CSc2nnc(-c3cccnc3)n2N)cc1 13.6%, O=C(COC(=O)CCC(NC(=O)OCc1ccccc1)C(=O)OCC(=O)Nc1ccccc1)Nc1ccccc1 (centres undefined) 9.57%, O=C(O)/C=C/C(=O)Nc1ccc(-n2nccc2C(F)(F)F)cc1 22.7%, CC(/C=C1\SC(=S)N(NS(=O)(=O)c2ccccc2)C1=O)=C\c1ccccc1 28.2%, O=C1/C(=C\c2ccc(Br)cc2)SC(=S)N1NS(=O)(=O)c1ccccc1 5.34%, O=C(NN1C(=O)/C(=C/c2ccc(O)cc2)SC1=S)c1ccccc1O 38%, O=C(NN1C(=O)/C(=C/c2cccc(O)c2)SC1=S)c1ccccc1O 0.53%, CCCC1NC(=S)N(C2CCCCC2)C1=O (centres undefined) 1.78%, Cc1ccc(-c2cc3c(n2-c2ccc(C(=O)O)cc2)CCCC3=O)cc1 11%, Cc1ccc(-n2c(C)cc3c2CCCC3=O)cc1 17.7%, CCC(C)(C)n1nnnc1C(c1ccccc1F)N1CCC(C(N)=O)CC1 (centres undefined) 8.52%, O=C(COc1ccc(Cl)cc1)NCc1nnc(SCC(=O)NC2CCCC2)o1 14.1%, COc1ccc2cc(C(=O)N3CCN(c4ccccc4OC)CC3)[nH]c2c1 2.37%, Cc1ccc2[nH]c3ccccc3c(=O)c2c1 4.82%, O=c1c2ccccc2[nH]c2ccccc12 7.79%
